Rows were chosen to be rich in hits. Some 11% of all compounds tested hit in one or more screens of this group.
Pf growth 96h: P. falciparum growth inhibition at 96 hours; P. falciparum luciferase reporter growth, 96 h; hit rate 6.9% among 320,000; Potency, µM (titrated, usually from 28.7 µM), for the others: at the highest dose activity change, negative = inhibition, most hits filed as inhibitors
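Delayed-death screen, second-generation endpoint: infected erythrocytes, 2% hematocrit, 0.05% parasitemia final; 96 hours at 37 C, 5% CO2; luciferase detection reagent; luminescence decrease equals reduced growth.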
AmpC no deterg: blocks E. coli AmpC beta-lactamase in detergent-free assay | Potency, µM (doses to about 57.1 µM), without a hit: at the highest dose activity change, negative = inhibition, hits mostly inhibitors | AmpC nitrocefin hydrolysis, absorbance 480 nm, 0.0001% Triton | P00811 | hit rate 0.52% among 330,000;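 note: plate controls were no compound for no effect and no enzyme for full effect; nearly all actives have a fitted effect of over 20% in size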
Target sequence (P00811 whole entry, looked up): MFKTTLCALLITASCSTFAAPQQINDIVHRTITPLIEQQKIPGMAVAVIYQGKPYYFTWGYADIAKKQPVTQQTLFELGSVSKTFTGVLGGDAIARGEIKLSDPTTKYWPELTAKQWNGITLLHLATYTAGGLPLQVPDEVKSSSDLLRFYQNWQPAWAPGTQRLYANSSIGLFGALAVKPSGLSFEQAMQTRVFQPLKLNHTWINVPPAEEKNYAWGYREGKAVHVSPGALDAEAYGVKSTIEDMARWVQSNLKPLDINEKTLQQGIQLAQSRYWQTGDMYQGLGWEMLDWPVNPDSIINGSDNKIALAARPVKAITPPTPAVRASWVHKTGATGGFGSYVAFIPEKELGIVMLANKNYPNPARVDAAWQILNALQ
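20 mM phosphate pH 7.0 + 0.01% (detergent screen) or 0.0001% Triton X-100; 5.3 nM AmpC reagent; cpd preinc 15 min RT; nitrocefin (800 uM stock) to start; A480 q20 s × 4 min; Activity was normalised to no-enzyme and no-compound control wells.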
AmpC detergent: blocks E. coli AmpC beta-lactamase in detergent assay | AID 485294 | P00811 | AmpC hydrolysis of nitrocefin, absorbance 480 nm, 0.01% Triton | hit rate 0.041% among 370,000 | Potency, µM (top dose mostly 114 µM), for inactives: at the highest dose activity change, negative = inhibition, actives largely listed as inhibitors;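 note: 0% = no-compound wells and -100% = no-enzyme wells; nearly all actives have a fitted effect of over 25% in size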
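20 mM phosphate pH 7.0 + 0.01% (detergent screen) or 0.0001% Triton X-100; 5.3 nM AmpC reagent; cpd preinc 15 min RT; nitrocefin (800 uM stock) to start; A480 q20 s × 4 min; Activity was normalised to no-enzyme and no-compound control wells.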
HCV inhibitor: inhibitors of hepatitis C virus infection | Huh7.5.1 HCVcc-Cre infection, luciferase reporter, 44 h | Potency, µM (titrated, usually from 41.8 µM), without a hit: at the top dose activity change, negative = inhibition, actives largely listed as inhibitors | hit rate 3.4% among 340,000 | AID 651820
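After 44 h co-culture of compound, cells and HCVcc-Cre (~0.5 moi), substrate is added for 15 min at room temperature and luciferase measured over 15 sec. Cells were seeded at 1,000/well and pre-cultured 4 h.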
Pf growth 48h: inhibits P. falciparum growth in the first generation, 48 h | P. falciparum luciferase growth in erythrocytes, 48 h | Potency, µM (doses to about 28.7 µM), for the others: at the top dose activity change, negative = inhibition, actives largely listed as inhibitors | hit rate 5.9% among 310,000
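Firefly luciferase activity from engineered P. falciparum reports growth; inhibitors lower the luminescent signal. Cultures contained 2% hematocrit erythrocytes at 0.1% final parasitemia.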
AMA1 RON2 block: AMA1-RON2 (P. falciparum) interaction inhibition. AlphaScreen AMA1-biotinylated RON2 peptide binding. Potency, µM (series often up to 58.2 µM), for the others: top-dose activity change, negative = inhibition, most hits filed as inhibitors. hit rate 0.2% among 360,000. AID 720542;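 note: 0% = vehicle wells and -100% = peptide control; nearly all actives have a fitted effect of over 45% in size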
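AMA1 (3D7) with his tag at 25 nM final met compounds first, then biotinylated RON2 peptide at 25 nM; detection used donor plus acceptor beads, 10 µg/mL apiece, read by AlphaScreen after 30 min at room temperature.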
Starred values were filed as active, the others as inactive; i = inactive; ? = inconclusive; . = not tested or not shown; [ ] = dose if it differs, or a comment. Calls come from the whole dose curve; as a rule, active = well fitted curve in the direction sought with a large enough effect; inconclusive = small, poorly fitted or top-dose-only effect, or another doubt; inactive = no such curve, though single readings can be large; an effect the other way counts as inactive or inconclusive. Unless noted, % is set by controls: 0 for no effect and ±100 for the full control effect; potency is the fitted concentration of half-maximal effect.

SMILES	Pf growth 96h	AmpC no deterg	AmpC detergent	HCV inhibitor	Pf growth 48h	AMA1 RON2 block
Cn1cnc2c1c(=O)n(Cc1ccc(Cl)cc1Cl)c(=O)n2C	9.3µM*	30%	?	-2%	-6%	-2%
CN1/C(=C/C(=O)C2CC2)C(C)(C)c2ccccc21	-4%	3%	8%	12%	39%	-1%
CCOc1ccc(NC(=O)c2c(NC(=O)c3ccccc3F)sc3c2CCC3)cc1	.	.	2%	.	.	.
Clc1ccc(-c2nnn3c2nc(NC2CCCCC2)c2ccccc23)cc1	.	.	10%	.	.	.
CC(C(=O)Nc1ccc(S(=O)(=O)N2CCCC2)cc1)N(C)CC(=O)Nc1cccc(F)c1 (centres undefined)	.	-16%	.	?	.	65%
CCOC(=O)c1c(NC(=O)CSc2ncccn2)sc2c1CCN(Cc1ccccc1)C2	7.4µM*	97%	-8%	?	?	-8%
COc1ccc(NC2CCCN(C(=O)CCN3Cc4ccccc4C3=O)C2)cc1 (centres undefined)	8.3µM*	4%	-1%	6%	10%	-4%
Cc1cc[n+]2c3c(cccc13)CCC2	.	1%	-3%	10%	3.7µM*	3%
O=C(Nc1ccccn1)c1ccc(Cl)c(S(=O)(=O)N2CCCC2)c1	-28%	-14%	?	-2%	?	3%
COc1ccc(Cl)cc1NC(=O)CN(C)C(=O)c1cc(-c2ccncc2)nc2ccccc12	5.2µM*	235%	10%	-26%	9.3µM*	?
COc1ccc2c(c1)C(=O)N1[C@H]3c4cc(OC)ccc4OC[C@@H]3[C@H](c3ccccc3)[C@]1(C)C(=O)N2	?	106%	1%	?	13µM*	-14%
COc1ccc(CCNC(=O)c2cc3c(=O)n(C)c4ccccc4c3s2)cc1OC	.	.	2%	.	.	.
O=C(NC(Cc1ccccc1)C(=O)O)/C(=C\c1ccco1)NC(=O)c1ccccc1 (centres undefined)	2.6µM*	-11%	2%	-2%	40%	31%
CCOc1ccccc1Nc1ccnc2cc(Cl)ccc12	21%	-37%	7%	?	2.6µM*	11%
CC(C)COc1ccc(C(=O)Nc2ncn[nH]2)cc1	69%	5%	-7%	0%	21%	72%
N#Cc1ccc(Nc2nn3c(=O)c4ccccc4nc3s2)cc1	3%	.	.	.	11%	.
Cc1cc(Br)ccc1NC(=O)c1ccc(NS(=O)(=O)c2c(C)noc2C)cc1	.	.	-3%	.	.	.
CC(Sc1nnc(-c2ccc(Cl)cc2Cl)n1Cc1ccccc1)C(=O)Nc1nccs1 (centres undefined)	9.3µM*	10%	2%	?	?	11%
CCCn1ccc2c(OCC(=O)Nc3ccc(C(F)(F)F)cc3)cccc2c1=O	.	.	2%	.	.	.
Cc1ccc2c(c1)nnn2C1CCN(S(=O)(=O)c2ccc(C(=O)O)cc2)CC1	-7%	-1%	3%	34%	-7%	8%
O=C(c1ccc2c(=O)n(C3CCCC3)c(=S)[nH]c2c1)N1CCN(C2CCCCC2)CC1	0%	-24%	-14%	13%	8%	19%
CCOC(=O)C1=c2s/c(=C\c3ccncc3)c(=O)n2C(N)=C(C(=O)OC)C1c1ccncc1 (centres undefined)	6%	-18%	9%	7%	-7%	0%
O=C(NCCc1csc(-c2cccc(F)c2)n1)c1ccccc1C(F)(F)F	.	.	3%	.	.	.
CC(C)OCC(O)CN1CCC(Cc2ccccc2)CC1 (centres undefined)	34%	-10%	-7%	14%	25%	0%
CCN(CC)CCN(C(=O)c1cc2ccccc2cc1OC)c1nc2ccc(OC)cc2s1	?	142%	-13%	11µM*	?	?
SMILES	Pf growth 96h	AmpC no deterg	AmpC detergent	HCV inhibitor	Pf growth 48h	AMA1 RON2 block
COc1ccc(S(=O)(=O)c2cc(NS(=O)(=O)c3ccc(Cl)cc3)c(C)c(C)c2O)cc1	.	.	-1%	.	.	.
Cc1nonc1CN(C)C(=O)CC1C(=O)NCCN1Cc1cccc(C(F)(F)F)c1 (centres undefined)	10µM*	71%	-2%	?	36%	17%
COc1c(F)c(F)c(C(=O)Nc2ccccc2N2CCN(C(=O)C(C)C)CC2)c(F)c1F	57%	113%	-3%	?	0.93µM*	2%
CSc1ncccc1C(=O)Nc1ccc(OC(F)(F)F)cc1	42%	-11%[11.4 µM]	-7%	-10%	10%	31%
Cc1nc(Nc2ccncc2)c2oc3ccccc3c2n1	-2%[5.75 µM]	-12%	-13%	8.9µM*	.	-8%
CCCCCC1CCC(c2ccc(C(N)=O)cc2)CC1 (centres undefined)	2.9µM*	-22%	1%	-4%	1%	6%
C[C@@]12C(=O)N(c3ccc(C(F)(F)F)cc3)C(=O)N1[C@@H]1c3ccccc3OC[C@@H]1[C@H]2c1ccccc1	4.1µM*	-31%	-4%	-11%	?	-2%
CCCOC(=O)CSc1nnc2ccc3ccccc3n12	.	.	17%	.	.	.
COc1cccc(C2CC(c3cccc(OC)c3)n3nc(N)nc3N2)c1 (centres undefined)	12µM*	?	?	17%	2%	13%
OCCCN1CCN(CCOc2ccccc2-c2ccccc2)CC1	10µM*	-2%	?	-26%	?	9%
Cc1cc(NC(=O)CN2C(=O)c3cccnc3Sc3ccccc32)ccc1Br	.	.	-3%	.	.	.
COc1ccc(-c2nn3c(-c4ccc(C)cc4)nnc3c3ccccc23)cc1	.	.	24%	.	.	.
Cc1cc2c(cc1NS(=O)(=O)c1ccc(F)cc1)n(C)c(=O)c(=O)n2C	.	.	-2%	.	.	.
CCc1cc(=O)oc2c(C)c3c(cc12)CN(CCc1ccccc1)CO3	.	.	11%	.	.	.
O=C(c1cc(S(=O)(=O)N2CCOCC2)ccc1F)N(CCc1ccccc1)Cc1ccccc1	?	113%	-20%	?	9.3µM*	-4%

Compound activity: PubChem BioAssay, National Center for Advancing Translational Sciences (NCATS)
